CHX counter: affects cycloheximide protein synthesis inhibition readout, counter-screen; cell reporter, cycloheximide protein synthesis inhibition counterscreen; max response, %; hit rate 12% among 300,000; in the data active means max response mostly above about 13%, no sharp cut-off; inactive means mostly below about 14%; further: read at 38.3 µM for the half of the compounds with a filed dose; 0% is about no effect
AmpC no deterg: inhibitors of E. coli AmpC beta-lactamase without detergent; P00811; AmpC nitrocefin hydrolysis, absorbance 480 nm, 0.0001% Triton; Potency, µM (highest dose often 57.1 µM), inactives show top-dose activity change, negative = inhibition, usual class: inhibitors; hit rate 0.52% among 330,000; AID 485341;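 further: potency means the concentration at half of the fitted maximal effect; plate controls were no compound for no effect and no enzyme for full effect; nearly all actives have a fitted effect of over 20% in size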
Target sequence (P00811 whole entry, looked up): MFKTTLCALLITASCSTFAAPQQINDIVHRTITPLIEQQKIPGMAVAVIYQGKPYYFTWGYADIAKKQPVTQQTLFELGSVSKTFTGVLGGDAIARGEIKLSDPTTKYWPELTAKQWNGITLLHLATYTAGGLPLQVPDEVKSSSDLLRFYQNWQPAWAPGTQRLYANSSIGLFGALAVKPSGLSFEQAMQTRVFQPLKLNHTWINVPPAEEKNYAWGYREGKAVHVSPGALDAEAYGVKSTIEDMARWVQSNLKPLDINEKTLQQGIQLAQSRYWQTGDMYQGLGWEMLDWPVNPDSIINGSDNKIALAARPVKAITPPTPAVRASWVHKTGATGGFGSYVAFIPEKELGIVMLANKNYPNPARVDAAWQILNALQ
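AmpC (5.3 nM in the dispensed reagent) in 20 mM phosphate pH 7.0 with 0.01% (detergent screen) or 0.0001% Triton X-100 was preincubated with compounds for 15 min at room temperature. Nitrocefin was then added from an 800 uM solution, and hydrolysis was followed at 480 nm.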
AmpC detergent: blocks E. coli AmpC beta-lactamase in detergent assay. hit rate 0.041% among 370,000. Potency, µM (top dose mostly 114 µM), for inactives: top-dose activity change, negative = inhibition, usual class: inhibitors. AmpC hydrolysis of nitrocefin, absorbance 480 nm, 0.01% Triton. P00811. AID 485294;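 further: potency means the concentration at half of the fitted maximal effect; 0% = no-compound wells and -100% = no-enzyme wells; nearly all actives have a fitted effect of over 25% in size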
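20 mM phosphate pH 7.0 + 0.01% (detergent screen) or 0.0001% Triton X-100; 5.3 nM AmpC reagent; cpd preinc 15 min RT; nitrocefin (800 uM stock) to start; A480 q20 s × 4 min; Activity was normalised to no-enzyme and no-compound control wells.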
NS1 function inh: inhibitors of influenza NS1 protein function. Potency, µM (doses to about 46.1 µM), for the others: at the highest dose activity, positive = more growth. hit rate 0.4% among 270,000; calls by dose curve; further: potency means the concentration at half of the fitted maximal effect; actives are rising curves; nearly all actives have a fitted effect of over 50% in size
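S. cerevisiae expressing influenza A NS1, grown in glucose, washed, then diluted 1:100 into pH 6.0 -URA galactose medium with 23 nl compound. Growth recovery read as OD600; NS1-free strain serves as control.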
Shiga toxin inh: Shiga toxin inhibition; inhibition, % at 38.7 µM; hit rate 9.2% among 290,000; AID 2315; Vero cells, Shiga toxin protein synthesis inhibition reporter; in the data active means inhibition mostly above about 28%, no sharp cut-off; inactive means mostly below about 43%; further: 0% is about no effect
Active calls of the source: *. This is one part of a sample in which hits are shown more often than they occur. Unless noted, the call rests on the fitted dose curve; in most records, active means well fitted curve in the direction sought with a large enough effect; inconclusive means small, poorly fitted or top-dose-only effect, or another doubt; inactive means no such curve, though single readings can be large; an effect the other way counts as inactive or inconclusive.

Results for CCc1ccc(/C(C)=N/Nc2cc(Cl)nc(C)n2)cc1 ?
CHX counter: -1; AmpC no deterg: 74%; AmpC detergent: -10%; NS1 function inh: 2%; Shiga toxin inh: 13

How did COc1ccc(Cl)cc1NC(=O)c1cc(-c2ccc3c(c2)OCO3)on1 do in these assays?
AmpC detergent: 21%

How did CC(=O)c1cccc(NC(=S)NCc2ccccc2)c1 do in these assays?
CHX counter: -1; AmpC no deterg: -29%; AmpC detergent: -8%; NS1 function inh: 15%; Shiga toxin inh: -2

Results for Cc1csc(NC(=O)c2ccccc2C(=O)O)n1 ?
CHX counter: -3; AmpC no deterg: -16%; AmpC detergent: -9%; NS1 function inh: 3%; Shiga toxin inh: -4

Results for c1ccc(NC2=NCCCS2)cc1 ?
CHX counter: -1; AmpC no deterg: -10%; AmpC detergent: 4%; NS1 function inh: 5%; Shiga toxin inh: -1

What do the screens show for `N=C(N)SCc1nc2ccccc2c(=O)n1-c1ccccc1Cl`?
CHX counter: 50*; AmpC no deterg: -15%; AmpC detergent: -2%; NS1 function inh: 7%; Shiga toxin inh: 81*

How did Cc1cccc(C(=O)Nc2ccc(C(=O)OCc3cc(=O)n4nc(CC(C)C)sc4n3)cc2)c1 do in these assays?
AmpC detergent: -1%

How did Nc1ccc2nc(-c3cc(Cl)c(N)c(Cl)c3)[nH]c2c1 do in these assays?
CHX counter: 36*; AmpC no deterg: -5%; AmpC detergent: -3%; NS1 function inh: inconclusive; Shiga toxin inh: 64*

How did Nc1oc2ccccc2c(=O)c1-c1ccc2c(c1)OCO2 do in these assays?
CHX counter: 41*; AmpC no deterg: -22%; AmpC detergent: -3%; NS1 function inh: -1%; Shiga toxin inh: 72*

How did O=C(c1ccc2c(c1)OCO2)N1CCN(c2ccccc2F)CC1 do in these assays?
CHX counter: 22*; AmpC no deterg: -15%; AmpC detergent: -11%; NS1 function inh: 10%; Shiga toxin inh: 29

Results for Cc1ccc(CCC(=O)Nc2ccccc2C(=O)O)o1 ?
CHX counter: 26*; AmpC no deterg: -23%; AmpC detergent: 2%; NS1 function inh: 5%; Shiga toxin inh: 59*

What do the screens show for `CC(C)c1ccc(S(=O)(=O)/N=C2\C=C(NS(=O)(=O)c3ccccc3)C(=O)c3ccccc32)cc1`?
CHX counter: 7; AmpC no deterg: -51%; AmpC detergent: -4%; NS1 function inh: 6%; Shiga toxin inh: -3

What do the screens show for `COc1ccc(-c2nc(N3CCN(S(=O)(=O)c4ccccc4)CC3)c3ccccc3n2)cc1`?
CHX counter: 18; Shiga toxin inh: 48

Results for CCOc1ccc(-c2cc3c(=O)n(Cc4nc(-c5ccccc5OCC)oc4C)ccn3n2)cc1Cl ?
AmpC detergent: 3%

How did O=C(COc1ccc(Br)cc1CO)Nc1ccccc1 do in these assays?
CHX counter: 27*; AmpC no deterg: -22%; AmpC detergent: 1%; NS1 function inh: -31%; Shiga toxin inh: 159

How did COCCN1C(=O)N(c2cccc(OC)c2)C(=O)C1CC(=O)Nc1ccccc1 (stereo not given) do in these assays?
AmpC detergent: 8%

What do the screens show for `Clc1ccc2nc(CSc3nc4ccccc4o3)cn2c1`?
CHX counter: 37*; AmpC no deterg: -14%; AmpC detergent: -5%; NS1 function inh: 4%; Shiga toxin inh: 129*

How did Fc1cc(F)c2ncc3c(-c4ccccc4)nn(-c4cccc(Cl)c4)c3c2c1 do in these assays?
AmpC detergent: 4%

How did CSc1nc2c([nH]c3ccccc32)c(=O)n1-c1ccc(C)cc1 do in these assays?
AmpC detergent: 2%

What do the screens show for `Clc1ccccc1OCCCOc1cccc2cccnc12`?
CHX counter: 37*; AmpC no deterg: 51%; AmpC detergent: -15%; NS1 function inh: -110%

Results for N=C1N(/N=C/c2ccccc2)C(=Nc2ccccc2)C(=S)N1c1ccccc1 ?
CHX counter: 42*; AmpC no deterg: -34%; AmpC detergent: inconclusive; NS1 function inh: 14%; Shiga toxin inh: active

How did Cc1ccc(NC(=O)C2OCCc3ccccc32)cc1 (stereo not given) do in these assays?
CHX counter: 40*; AmpC no deterg: -13%; AmpC detergent: -10%; NS1 function inh: 0%; Shiga toxin inh: 79*

How did CCCOc1ccc(CNC(=O)C(NS(=O)(=O)c2cccs2)C(C)C)cc1 (stereo not given) do in these assays?
AmpC detergent: 10%

What do the screens show for `Cc1noc(C)c1COc1cccc(C(=O)OCCOc2ccc(F)cc2)c1`?
CHX counter: 26*; AmpC no deterg: -8%; AmpC detergent: -16%; NS1 function inh: -5%; Shiga toxin inh: 52*

How did O=C1c2ccccc2-c2ccc(C(=O)N3CCCCC3)cc21 do in these assays?
CHX counter: 31*; AmpC no deterg: 29%; AmpC detergent: -3%; NS1 function inh: -10%; Shiga toxin inh: 153

Results for O=C(CCC(=O)c1ccc[nH]1)c1ccc(Cl)cc1 ?
CHX counter: 46*; AmpC no deterg: -34%; AmpC detergent: -5%; NS1 function inh: -22%; Shiga toxin inh: 100*

What do the screens show for `CC(=O)c1ccc(NC(=O)c2cc(C)nc3c2c(C)nn3-c2ccc(C)cc2)cc1`?
AmpC detergent: -1%

How did CCOc1ccc(Nc2oc(-c3ccccc3Cl)nc2C#N)cc1 do in these assays?
CHX counter: -2; AmpC no deterg: -17%; AmpC detergent: 2%; NS1 function inh: -5%; Shiga toxin inh: -7

Results for COc1ccc2c(c1OC)C(=O)N(c1ccc(O)cc1)C2=O ?
CHX counter: -2; AmpC no deterg: -4%; AmpC detergent: 8%; NS1 function inh: -4%; Shiga toxin inh: 4

Results for O=[N+]([O-])c1ccc(NCc2ccccc2)nc1 ?
CHX counter: 55*; AmpC no deterg: -21%; AmpC detergent: inconclusive; NS1 function inh: -14%; Shiga toxin inh: 56*

Results for COc1cc(C(CC(=O)NCc2ccc(F)cc2)N2Cc3ccccc3C2=O)cc(OC)c1OC (stereo not given) ?
AmpC detergent: 2%

How did Cn1c2ccccc2c(=O)c2cc(C#Cc3ccc(N)cc3)ccc21 do in these assays?
CHX counter: 41*; AmpC no deterg: -17%; AmpC detergent: -2%; NS1 function inh: 20%; Shiga toxin inh: 39*

How did O=C(Nc1ccc(Cl)cc1)Nc1ccc(-c2cnco2)cc1 do in these assays?
CHX counter: 20*; AmpC no deterg: -23%; AmpC detergent: 4%; NS1 function inh: 4%; Shiga toxin inh: 29

Results for O=C(CC(Nc1ccc(F)cc1)C(=O)O)c1ccccc1 (stereo not given) ?
CHX counter: 37*; AmpC no deterg: -20%; AmpC detergent: -13%; NS1 function inh: -9%; Shiga toxin inh: 41*

Results for COc1ccc(NC(=O)c2csc3c2CCCCC3)cc1 ?
AmpC detergent: -3%

How did COc1ccc(-c2cc(C(=O)Nc3ccc(F)cc3F)no2)cc1 do in these assays?
CHX counter: -1; AmpC no deterg: -10%; AmpC detergent: -15%; NS1 function inh: -2%; Shiga toxin inh: 1

How did Cc1c(CNC(C)CCc2ccccc2)c(C(=O)O)c(C)n1Cc1ccc(F)cc1 (stereo not given) do in these assays?
AmpC detergent: 18%

Screening data deposited in PubChem by National Center for Advancing Translational Sciences (NCATS).
